# Tests used:
# Experiment in all cases: DAPPL (digital affinity profiling via proximity ligation, sequencing); 10 mM Tris-HCl pH 7.5, 50 mM NaCl, 1 mM DTT, 4% glycerol, room temperature, 30 min; GST-TFs on glutathione beads, 16-mer random dsDNA library, 0.1% formaldehyde crosslink after washing; high values mean tight binding
# FLI1 = target: T1, FLI1 (Homo sapiens, UniProt Q01543 1-452); conditions: protein: recombinant; tags: N-terminal GST; dsDNA, one strand shown
# T1 sequence: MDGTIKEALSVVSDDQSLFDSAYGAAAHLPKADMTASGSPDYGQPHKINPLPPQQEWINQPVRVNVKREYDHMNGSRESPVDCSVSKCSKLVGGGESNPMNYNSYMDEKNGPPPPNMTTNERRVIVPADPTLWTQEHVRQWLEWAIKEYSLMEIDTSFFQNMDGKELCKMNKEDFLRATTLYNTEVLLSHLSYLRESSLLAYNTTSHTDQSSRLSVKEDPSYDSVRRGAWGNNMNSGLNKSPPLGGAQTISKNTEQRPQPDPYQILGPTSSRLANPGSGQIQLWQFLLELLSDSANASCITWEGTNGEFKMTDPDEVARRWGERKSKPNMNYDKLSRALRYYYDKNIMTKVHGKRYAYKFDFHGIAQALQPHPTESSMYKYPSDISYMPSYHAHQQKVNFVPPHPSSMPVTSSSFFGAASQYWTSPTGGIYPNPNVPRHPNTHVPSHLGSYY
# Summary of the method: (§1)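 Human transcription factors fused to GST were expressed in yeast, captured on glutathione beads, given DNA barcodes and pooled with a GST-only negative control. Pools were incubated with 200 nmole of a 16-mer random double-stranded DNA library in Tris/NaCl/DTT/glycerol buffer at room temperature for 30 min. They were then washed, crosslinked with 0.1% formaldehyde, proximity-ligated (BsaI/T4 ligase, 1 h, 37 °C), PCR-amplified and sequenced on an Illumina NextSeq500. Binding signal is each 6-mer's read frequency for a factor divided by its frequency for the GST control.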
# ELK1 = target: T2, ELK1 (Homo sapiens, UniProt P19419 1-428); conditions: protein: recombinant; tags: N-terminal GST; dsDNA, one strand shown
# T2 sequence: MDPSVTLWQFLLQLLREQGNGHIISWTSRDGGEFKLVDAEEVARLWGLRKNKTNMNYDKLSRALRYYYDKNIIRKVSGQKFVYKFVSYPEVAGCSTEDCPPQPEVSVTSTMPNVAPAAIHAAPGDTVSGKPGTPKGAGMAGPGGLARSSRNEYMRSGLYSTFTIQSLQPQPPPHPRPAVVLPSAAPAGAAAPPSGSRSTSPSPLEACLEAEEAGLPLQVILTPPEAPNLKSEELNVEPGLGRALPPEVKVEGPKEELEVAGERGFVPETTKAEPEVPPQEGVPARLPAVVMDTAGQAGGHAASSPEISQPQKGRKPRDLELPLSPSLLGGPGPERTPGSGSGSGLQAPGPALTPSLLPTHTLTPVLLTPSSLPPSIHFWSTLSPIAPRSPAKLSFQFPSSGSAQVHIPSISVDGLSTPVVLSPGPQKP
# Summary of the method: as §1
# GABPA = target: T3, GABPA (Homo sapiens, UniProt Q06546 1-454); conditions: protein: recombinant; tags: N-terminal GST; dsDNA, one strand shown
# T3 sequence: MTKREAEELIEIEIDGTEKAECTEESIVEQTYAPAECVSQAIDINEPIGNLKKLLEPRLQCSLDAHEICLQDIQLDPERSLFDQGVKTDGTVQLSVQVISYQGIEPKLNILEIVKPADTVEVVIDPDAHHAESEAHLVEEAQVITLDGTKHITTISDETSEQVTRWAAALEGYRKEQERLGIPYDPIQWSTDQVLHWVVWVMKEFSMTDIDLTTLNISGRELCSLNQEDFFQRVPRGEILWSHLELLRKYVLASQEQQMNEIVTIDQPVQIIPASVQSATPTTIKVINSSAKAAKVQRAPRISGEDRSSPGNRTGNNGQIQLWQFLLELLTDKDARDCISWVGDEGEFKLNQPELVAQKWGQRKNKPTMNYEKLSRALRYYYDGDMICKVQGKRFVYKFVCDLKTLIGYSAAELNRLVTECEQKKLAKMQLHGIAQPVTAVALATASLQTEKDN
# Summary of the method: as §1
# ERG = target: T4, ERG (Homo sapiens, UniProt P11308 1-479); conditions: protein: recombinant; tags: N-terminal GST; dsDNA, one strand shown
# T4 sequence: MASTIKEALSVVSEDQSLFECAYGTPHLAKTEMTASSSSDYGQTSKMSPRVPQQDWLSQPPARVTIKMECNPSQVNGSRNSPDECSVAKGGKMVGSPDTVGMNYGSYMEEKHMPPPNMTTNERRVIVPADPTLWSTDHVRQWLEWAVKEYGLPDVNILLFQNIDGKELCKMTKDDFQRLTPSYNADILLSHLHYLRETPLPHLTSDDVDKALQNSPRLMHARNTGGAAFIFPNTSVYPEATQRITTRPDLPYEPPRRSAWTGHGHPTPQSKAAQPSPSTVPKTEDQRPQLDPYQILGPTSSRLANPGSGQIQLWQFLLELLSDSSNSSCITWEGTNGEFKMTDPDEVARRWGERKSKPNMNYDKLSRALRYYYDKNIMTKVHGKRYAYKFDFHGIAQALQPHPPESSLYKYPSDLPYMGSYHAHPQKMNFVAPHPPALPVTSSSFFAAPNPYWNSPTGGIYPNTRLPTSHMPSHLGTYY
# Summary of the method: as §1
# ELF1 = ELF1 (Homo sapiens, UniProt P32519 1-619); conditions: protein: recombinant; tags: N-terminal GST; dsDNA, one strand shown
# ELF1, sequence (P32519 whole entry): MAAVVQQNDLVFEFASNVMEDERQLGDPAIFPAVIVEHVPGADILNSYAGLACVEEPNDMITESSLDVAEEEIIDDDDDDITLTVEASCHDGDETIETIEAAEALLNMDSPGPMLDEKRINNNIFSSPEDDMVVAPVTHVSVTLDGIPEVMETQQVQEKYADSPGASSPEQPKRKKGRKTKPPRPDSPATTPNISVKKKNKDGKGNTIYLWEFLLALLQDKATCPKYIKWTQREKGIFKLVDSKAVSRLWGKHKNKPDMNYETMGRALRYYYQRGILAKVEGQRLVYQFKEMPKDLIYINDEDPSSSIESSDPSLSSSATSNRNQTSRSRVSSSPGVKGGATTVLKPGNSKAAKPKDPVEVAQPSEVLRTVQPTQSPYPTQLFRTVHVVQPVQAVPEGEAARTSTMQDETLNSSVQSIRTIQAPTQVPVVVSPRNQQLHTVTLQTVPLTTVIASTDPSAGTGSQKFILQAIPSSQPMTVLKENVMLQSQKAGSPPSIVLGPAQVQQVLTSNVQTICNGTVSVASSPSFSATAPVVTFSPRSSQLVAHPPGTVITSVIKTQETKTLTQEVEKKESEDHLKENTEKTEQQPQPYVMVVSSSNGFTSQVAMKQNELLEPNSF
# Summary of the method: as §1
# EHF = target: T5, EHF (Homo sapiens, UniProt Q9NZC4 1-300); conditions: protein: recombinant; tags: N-terminal GST; dsDNA, one strand shown
# T5 sequence: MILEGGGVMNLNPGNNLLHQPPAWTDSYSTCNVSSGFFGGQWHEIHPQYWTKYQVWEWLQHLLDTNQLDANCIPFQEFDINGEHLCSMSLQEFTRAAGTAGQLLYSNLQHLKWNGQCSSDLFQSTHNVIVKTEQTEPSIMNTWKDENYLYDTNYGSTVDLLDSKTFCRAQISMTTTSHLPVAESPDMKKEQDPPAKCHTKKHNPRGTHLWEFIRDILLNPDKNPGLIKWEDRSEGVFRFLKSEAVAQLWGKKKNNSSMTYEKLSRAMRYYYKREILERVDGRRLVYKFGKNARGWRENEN
# Summary of the method: as §1
# SPI1 = SPI1 (Homo sapiens, UniProt P17947 1-270); conditions: protein: recombinant; tags: N-terminal GST; dsDNA, one strand shown
# Summary of the method: as §1
# SPIB = SPIB (Homo sapiens, UniProt Q01892 1-262); conditions: protein: recombinant; tags: N-terminal GST; dsDNA, one strand shown
# SPIB, sequence (Q01892 whole entry): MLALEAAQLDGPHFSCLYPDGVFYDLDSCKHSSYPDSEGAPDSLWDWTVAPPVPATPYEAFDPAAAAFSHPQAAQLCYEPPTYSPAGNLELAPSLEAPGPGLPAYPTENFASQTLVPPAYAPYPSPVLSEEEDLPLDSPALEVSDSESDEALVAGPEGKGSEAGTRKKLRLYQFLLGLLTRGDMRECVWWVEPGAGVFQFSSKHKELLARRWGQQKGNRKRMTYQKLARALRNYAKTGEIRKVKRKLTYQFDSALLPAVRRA
# Summary of the method: as §1
# ELK3 = target: T6, ELK3 (Homo sapiens, UniProt P41970 1-407); conditions: protein: recombinant; tags: N-terminal GST; dsDNA, one strand shown
# T6 sequence: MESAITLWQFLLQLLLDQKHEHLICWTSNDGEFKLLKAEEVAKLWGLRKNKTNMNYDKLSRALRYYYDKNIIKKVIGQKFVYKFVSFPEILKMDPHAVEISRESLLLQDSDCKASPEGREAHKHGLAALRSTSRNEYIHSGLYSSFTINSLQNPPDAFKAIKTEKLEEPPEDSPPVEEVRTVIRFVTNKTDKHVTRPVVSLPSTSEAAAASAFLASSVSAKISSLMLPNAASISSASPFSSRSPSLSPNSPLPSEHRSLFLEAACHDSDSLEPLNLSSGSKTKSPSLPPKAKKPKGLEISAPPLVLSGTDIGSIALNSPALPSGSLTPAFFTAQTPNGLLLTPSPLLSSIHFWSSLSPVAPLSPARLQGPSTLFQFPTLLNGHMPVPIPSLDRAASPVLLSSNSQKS
# Summary of the method: as §1
# FEV = target: T7, FEV (Homo sapiens, UniProt Q99581 1-238); conditions: protein: recombinant; tags: N-terminal GST; dsDNA, one strand shown
# T7 sequence: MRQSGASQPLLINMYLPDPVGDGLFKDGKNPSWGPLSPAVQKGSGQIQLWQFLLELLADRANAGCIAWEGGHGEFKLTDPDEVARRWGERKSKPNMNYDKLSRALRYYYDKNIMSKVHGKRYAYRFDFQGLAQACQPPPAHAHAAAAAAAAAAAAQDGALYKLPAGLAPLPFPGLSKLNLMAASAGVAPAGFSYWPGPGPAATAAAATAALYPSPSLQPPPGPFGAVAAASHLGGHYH
# Summary of the method: as §1
# ETV5 = ETV5 (Homo sapiens, UniProt P41161 1-510); conditions: protein: recombinant; tags: N-terminal GST; dsDNA, one strand shown
# ETV5, sequence (P41161 whole entry): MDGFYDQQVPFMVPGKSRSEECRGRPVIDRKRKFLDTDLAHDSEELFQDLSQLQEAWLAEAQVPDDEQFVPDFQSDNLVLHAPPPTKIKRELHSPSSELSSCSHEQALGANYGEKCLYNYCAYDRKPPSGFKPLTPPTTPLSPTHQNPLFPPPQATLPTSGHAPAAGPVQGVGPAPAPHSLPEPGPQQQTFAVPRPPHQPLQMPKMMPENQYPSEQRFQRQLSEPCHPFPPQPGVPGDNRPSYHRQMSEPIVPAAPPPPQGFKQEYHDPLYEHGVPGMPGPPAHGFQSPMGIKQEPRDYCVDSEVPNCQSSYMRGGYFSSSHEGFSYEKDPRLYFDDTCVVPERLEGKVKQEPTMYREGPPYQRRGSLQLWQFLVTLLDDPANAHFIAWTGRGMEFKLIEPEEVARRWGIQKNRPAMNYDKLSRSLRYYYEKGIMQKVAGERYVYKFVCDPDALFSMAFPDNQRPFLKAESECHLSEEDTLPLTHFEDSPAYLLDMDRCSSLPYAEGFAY
# Summary of the method: as §1
# HSF1 = HSF1 (Homo sapiens, UniProt Q00613 1-529); conditions: protein: recombinant; tags: N-terminal GST; chain copies: 3; dsDNA, one strand shown
# HSF1, sequence (Q00613 whole entry): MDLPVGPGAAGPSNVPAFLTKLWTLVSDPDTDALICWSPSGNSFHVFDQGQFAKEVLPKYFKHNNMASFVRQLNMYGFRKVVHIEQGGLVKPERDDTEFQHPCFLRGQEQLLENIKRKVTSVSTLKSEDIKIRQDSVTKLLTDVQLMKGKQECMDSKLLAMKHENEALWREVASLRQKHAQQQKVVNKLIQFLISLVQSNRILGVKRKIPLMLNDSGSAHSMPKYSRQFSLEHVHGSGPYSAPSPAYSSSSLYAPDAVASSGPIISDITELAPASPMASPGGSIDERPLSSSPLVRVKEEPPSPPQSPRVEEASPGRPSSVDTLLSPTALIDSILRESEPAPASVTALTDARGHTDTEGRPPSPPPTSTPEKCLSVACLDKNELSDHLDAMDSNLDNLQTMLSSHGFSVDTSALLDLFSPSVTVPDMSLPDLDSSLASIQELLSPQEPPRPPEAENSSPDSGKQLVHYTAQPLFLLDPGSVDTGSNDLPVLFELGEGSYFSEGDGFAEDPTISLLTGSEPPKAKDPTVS
# Summary of the method: as §1
# SPIC = target: T8, SPIC (Homo sapiens, UniProt Q8N5J4 1-248); conditions: protein: recombinant; tags: N-terminal GST; dsDNA, one strand shown
# T8 sequence: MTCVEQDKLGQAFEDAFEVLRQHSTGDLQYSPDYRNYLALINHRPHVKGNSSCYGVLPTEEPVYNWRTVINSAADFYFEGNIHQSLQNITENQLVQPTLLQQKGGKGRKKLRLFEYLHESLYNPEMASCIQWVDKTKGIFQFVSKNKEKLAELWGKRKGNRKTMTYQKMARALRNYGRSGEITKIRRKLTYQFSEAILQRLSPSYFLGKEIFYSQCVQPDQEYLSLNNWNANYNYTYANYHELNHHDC
# Summary of the method: as §1
# ELF4 = ELF4 (Homo sapiens, UniProt Q99607 1-663); conditions: protein: recombinant; tags: N-terminal GST; dsDNA, one strand shown
# ELF4, sequence (Q99607 whole entry): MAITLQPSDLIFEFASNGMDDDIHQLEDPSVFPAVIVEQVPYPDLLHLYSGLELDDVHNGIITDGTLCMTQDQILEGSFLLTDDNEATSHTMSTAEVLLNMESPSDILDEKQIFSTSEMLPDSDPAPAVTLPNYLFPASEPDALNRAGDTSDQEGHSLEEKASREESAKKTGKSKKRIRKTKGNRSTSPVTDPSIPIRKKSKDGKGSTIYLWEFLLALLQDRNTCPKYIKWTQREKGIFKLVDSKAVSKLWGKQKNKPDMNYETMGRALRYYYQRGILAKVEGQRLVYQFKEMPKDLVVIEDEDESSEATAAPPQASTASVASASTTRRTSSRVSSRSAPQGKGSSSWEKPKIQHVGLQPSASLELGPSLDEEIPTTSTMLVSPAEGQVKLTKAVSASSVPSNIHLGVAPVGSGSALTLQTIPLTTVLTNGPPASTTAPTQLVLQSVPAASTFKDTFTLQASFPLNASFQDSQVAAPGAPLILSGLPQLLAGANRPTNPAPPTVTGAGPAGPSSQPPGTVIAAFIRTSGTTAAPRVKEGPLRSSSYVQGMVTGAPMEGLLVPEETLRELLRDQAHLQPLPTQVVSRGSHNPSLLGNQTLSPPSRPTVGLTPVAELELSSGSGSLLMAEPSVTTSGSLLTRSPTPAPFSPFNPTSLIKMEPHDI
# Summary of the method: as §1
# ELK4 = target: T9, ELK4 (Homo sapiens, UniProt P28324-2 1-405); conditions: protein: recombinant; tags: N-terminal GST; dsDNA, one strand shown
# T9 sequence: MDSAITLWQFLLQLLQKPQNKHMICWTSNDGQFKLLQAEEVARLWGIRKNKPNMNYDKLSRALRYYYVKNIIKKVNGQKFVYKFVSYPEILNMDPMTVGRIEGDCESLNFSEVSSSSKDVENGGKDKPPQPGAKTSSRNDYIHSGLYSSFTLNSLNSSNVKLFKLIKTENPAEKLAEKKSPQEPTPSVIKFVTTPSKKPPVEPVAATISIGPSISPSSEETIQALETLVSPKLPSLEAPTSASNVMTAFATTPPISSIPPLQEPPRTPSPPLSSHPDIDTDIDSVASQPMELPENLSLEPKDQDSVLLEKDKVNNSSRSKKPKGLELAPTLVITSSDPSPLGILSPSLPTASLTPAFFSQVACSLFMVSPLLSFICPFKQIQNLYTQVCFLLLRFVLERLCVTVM
# Summary of the method: as §1
# ETV2 = target: T10, ETV2 (Homo sapiens, UniProt O00321 1-342); conditions: protein: recombinant; tags: N-terminal GST; dsDNA, one strand shown
# T10 sequence: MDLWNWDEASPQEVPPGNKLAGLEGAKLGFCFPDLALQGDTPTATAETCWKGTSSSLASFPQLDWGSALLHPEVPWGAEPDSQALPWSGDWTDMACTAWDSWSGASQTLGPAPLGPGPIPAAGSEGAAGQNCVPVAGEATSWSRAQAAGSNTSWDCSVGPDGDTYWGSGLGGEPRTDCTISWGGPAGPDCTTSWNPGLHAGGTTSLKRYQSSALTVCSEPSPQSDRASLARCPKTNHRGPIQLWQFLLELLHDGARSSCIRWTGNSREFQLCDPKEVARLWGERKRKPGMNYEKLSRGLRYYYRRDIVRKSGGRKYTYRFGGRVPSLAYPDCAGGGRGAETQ
# Summary of the method: as §1
# ELF3 = target: T11, ELF3 (Homo sapiens, UniProt P78545 1-371); conditions: protein: recombinant; tags: N-terminal GST; dsDNA, one strand shown
# T11 sequence: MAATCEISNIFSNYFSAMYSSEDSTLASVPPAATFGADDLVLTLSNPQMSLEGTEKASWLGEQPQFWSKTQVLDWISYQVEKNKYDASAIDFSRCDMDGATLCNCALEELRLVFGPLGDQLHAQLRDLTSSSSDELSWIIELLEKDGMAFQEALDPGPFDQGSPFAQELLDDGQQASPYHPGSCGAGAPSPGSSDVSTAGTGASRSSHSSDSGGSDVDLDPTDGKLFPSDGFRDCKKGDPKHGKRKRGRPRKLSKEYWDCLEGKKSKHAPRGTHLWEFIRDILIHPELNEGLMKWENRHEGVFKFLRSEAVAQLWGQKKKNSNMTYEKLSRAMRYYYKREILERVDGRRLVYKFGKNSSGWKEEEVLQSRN
# Summary of the method: as §1
# CRX = CRX (Homo sapiens, UniProt O43186 1-299); conditions: protein: recombinant; tags: N-terminal GST; dsDNA, one strand shown
# CRX, sequence (O43186 whole entry): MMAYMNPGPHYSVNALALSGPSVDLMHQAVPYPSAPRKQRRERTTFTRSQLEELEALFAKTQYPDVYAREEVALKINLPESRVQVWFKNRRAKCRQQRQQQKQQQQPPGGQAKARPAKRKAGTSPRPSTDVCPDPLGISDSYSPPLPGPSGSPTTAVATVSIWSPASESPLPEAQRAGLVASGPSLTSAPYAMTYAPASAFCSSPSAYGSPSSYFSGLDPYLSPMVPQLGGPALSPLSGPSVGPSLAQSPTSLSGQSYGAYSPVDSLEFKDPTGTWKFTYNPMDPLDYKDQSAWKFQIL
# Summary of the method: as §1
# ETV1 = ETV1 (Homo sapiens, UniProt P50549 1-477); conditions: protein: recombinant; tags: N-terminal GST; dsDNA, one strand shown
# ETV1, sequence (P50549 whole entry): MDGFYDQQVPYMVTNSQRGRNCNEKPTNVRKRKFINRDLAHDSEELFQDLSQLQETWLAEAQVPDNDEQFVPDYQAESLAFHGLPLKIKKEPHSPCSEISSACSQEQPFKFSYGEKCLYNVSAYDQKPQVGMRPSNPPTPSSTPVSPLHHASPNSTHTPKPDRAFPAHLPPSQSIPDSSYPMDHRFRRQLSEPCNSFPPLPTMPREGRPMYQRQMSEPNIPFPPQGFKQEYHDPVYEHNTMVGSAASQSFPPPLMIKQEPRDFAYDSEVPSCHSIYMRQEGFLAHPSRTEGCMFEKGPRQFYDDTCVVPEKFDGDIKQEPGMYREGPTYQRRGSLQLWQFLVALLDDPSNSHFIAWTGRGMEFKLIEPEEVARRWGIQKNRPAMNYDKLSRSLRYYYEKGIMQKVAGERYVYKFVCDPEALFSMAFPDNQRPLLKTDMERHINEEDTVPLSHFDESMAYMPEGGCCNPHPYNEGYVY
# Summary of the method: as §1
sequence,measurement,setting,value
AAAAAG,binding signal,FLI1,"1.18 fold enrichment (6-mer frequency, TF over GST control)"
same,binding signal,ELK1,"1.18 fold enrichment (6-mer frequency, TF over GST control)"
same,binding signal,GABPA,"1.25 fold enrichment (6-mer frequency, TF over GST control)"
same,binding signal,ERG,"1.19 fold enrichment (6-mer frequency, TF over GST control)"
same,binding signal,ELF1,"1.13 fold enrichment (6-mer frequency, TF over GST control)"
same,binding signal,EHF,"1.22 fold enrichment (6-mer frequency, TF over GST control)"
same,binding signal,SPI1,"1.72 fold enrichment (6-mer frequency, TF over GST control)"
same,binding signal,SPIB,"1.29 fold enrichment (6-mer frequency, TF over GST control)"
same,binding signal,ELK3,"1.2 fold enrichment (6-mer frequency, TF over GST control)"
same,binding signal,FEV,"1.2 fold enrichment (6-mer frequency, TF over GST control)"
same,binding signal,ETV5,"1.3 fold enrichment (6-mer frequency, TF over GST control)"
same,binding signal,HSF1,"1.34 fold enrichment (6-mer frequency, TF over GST control)"
same,binding signal,SPIC,"1.13 fold enrichment (6-mer frequency, TF over GST control)"
same,binding signal,ELF4,"1.26 fold enrichment (6-mer frequency, TF over GST control)"
same,binding signal,ELK4,"1.32 fold enrichment (6-mer frequency, TF over GST control)"
same,binding signal,ETV2,"1.08 fold enrichment (6-mer frequency, TF over GST control)"
same,binding signal,ELF3,"1.28 fold enrichment (6-mer frequency, TF over GST control)"
same,binding signal,CRX,"1.2 fold enrichment (6-mer frequency, TF over GST control)"
same,binding signal,ETV1,"1.26 fold enrichment (6-mer frequency, TF over GST control)"

# — article PMC7862700, “An all-to-all approach to the identification of sequence-specific readers for epigenetic DNA modifications on cytosine”
